Eight sequences from paper PMC7862700, “An all-to-all approach to the identification of sequence-specific readers for epigenetic DNA modifications on cytosine” can be followed below.

Test in all cases: DAPPL (digital affinity profiling via proximity ligation, sequencing); 10 mM Tris-HCl pH 7.5, 50 mM NaCl, 1 mM DTT, 4% glycerol, room temperature, 30 min; GST-TFs on glutathione beads, 16-mer random dsDNA library, 0.1% formaldehyde crosslink after washing; high values mean tight binding
Holding throughout (details): protein: recombinant; tags: N-terminal GST; dsDNA, one strand shown

One experiment concerns the target T1, FLI1 (Homo sapiens, UniProt Q01543 1-452).
T1 sequence: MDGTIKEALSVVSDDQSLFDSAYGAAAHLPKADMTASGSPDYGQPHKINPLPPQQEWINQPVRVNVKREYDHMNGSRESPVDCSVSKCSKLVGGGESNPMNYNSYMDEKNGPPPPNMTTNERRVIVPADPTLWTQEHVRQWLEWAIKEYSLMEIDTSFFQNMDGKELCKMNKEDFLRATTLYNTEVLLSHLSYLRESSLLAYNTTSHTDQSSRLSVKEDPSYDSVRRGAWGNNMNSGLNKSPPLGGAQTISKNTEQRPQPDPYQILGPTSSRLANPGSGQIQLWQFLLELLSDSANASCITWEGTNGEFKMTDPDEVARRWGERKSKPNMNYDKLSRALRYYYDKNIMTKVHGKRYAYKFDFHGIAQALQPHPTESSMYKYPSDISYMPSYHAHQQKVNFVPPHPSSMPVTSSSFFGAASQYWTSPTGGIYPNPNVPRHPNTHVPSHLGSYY
In outline:
(§1)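 Pools were built from human transcription factors expressed in yeast as GST fusions, captured on glutathione beads and DNA-barcoded, along with a tag-only sample. Incubation with 200 nmole of a 16-mer random double-stranded DNA library lasted 30 min at room temperature in Tris/NaCl/DTT/glycerol buffer, and was followed by washing, 0.1% formaldehyde crosslinking, proximity ligation, PCR amplification and Illumina NextSeq500 sequencing. Binding signal is the quotient of each hexamer's read frequency for a factor and its frequency for the tag-only sample.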

The next experiment deals with T2, ELK1 (Homo sapiens, UniProt P19419 1-428).
T2 sequence: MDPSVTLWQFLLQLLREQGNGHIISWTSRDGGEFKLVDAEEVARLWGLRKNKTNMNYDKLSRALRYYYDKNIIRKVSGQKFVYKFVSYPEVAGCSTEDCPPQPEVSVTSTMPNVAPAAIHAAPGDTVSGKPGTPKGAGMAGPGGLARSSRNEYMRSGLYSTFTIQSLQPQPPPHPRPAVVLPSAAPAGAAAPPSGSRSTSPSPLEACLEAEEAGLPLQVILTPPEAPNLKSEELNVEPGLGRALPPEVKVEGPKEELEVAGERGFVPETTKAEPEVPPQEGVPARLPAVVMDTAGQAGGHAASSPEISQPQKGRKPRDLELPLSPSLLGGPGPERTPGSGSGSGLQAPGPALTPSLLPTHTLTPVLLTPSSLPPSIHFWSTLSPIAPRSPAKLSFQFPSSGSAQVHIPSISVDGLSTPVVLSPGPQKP
In outline: as §1

Another experiment has as its target T3, GABPA (Homo sapiens, UniProt Q06546 1-454).
T3 sequence: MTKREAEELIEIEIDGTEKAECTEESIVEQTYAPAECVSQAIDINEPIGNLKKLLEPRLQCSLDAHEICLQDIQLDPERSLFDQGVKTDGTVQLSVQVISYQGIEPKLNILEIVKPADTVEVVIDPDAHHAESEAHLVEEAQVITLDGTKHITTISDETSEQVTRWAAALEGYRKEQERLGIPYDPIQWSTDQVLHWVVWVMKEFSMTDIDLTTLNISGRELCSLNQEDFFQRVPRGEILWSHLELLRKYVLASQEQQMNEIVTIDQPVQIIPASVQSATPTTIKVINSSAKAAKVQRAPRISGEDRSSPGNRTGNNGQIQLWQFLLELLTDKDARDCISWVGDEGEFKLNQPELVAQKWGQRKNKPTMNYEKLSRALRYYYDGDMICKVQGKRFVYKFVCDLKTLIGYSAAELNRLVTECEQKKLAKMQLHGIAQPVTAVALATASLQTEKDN
In outline:
as §1

For a further experiment, the target named is T4, ERG (Homo sapiens, UniProt P11308 1-479).
T4 sequence: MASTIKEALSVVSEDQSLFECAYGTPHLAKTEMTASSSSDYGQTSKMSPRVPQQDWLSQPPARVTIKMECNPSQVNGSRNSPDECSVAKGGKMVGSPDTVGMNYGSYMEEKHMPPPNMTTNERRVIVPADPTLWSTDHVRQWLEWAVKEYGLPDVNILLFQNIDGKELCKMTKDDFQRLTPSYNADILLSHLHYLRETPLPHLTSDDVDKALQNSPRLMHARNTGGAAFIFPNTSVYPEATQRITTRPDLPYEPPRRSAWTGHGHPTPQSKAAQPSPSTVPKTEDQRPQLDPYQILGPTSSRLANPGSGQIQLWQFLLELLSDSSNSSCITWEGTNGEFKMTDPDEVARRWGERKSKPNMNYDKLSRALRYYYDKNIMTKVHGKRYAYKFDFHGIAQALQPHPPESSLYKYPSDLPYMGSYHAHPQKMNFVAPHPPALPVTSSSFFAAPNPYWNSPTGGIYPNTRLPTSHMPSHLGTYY
An outline of the steps:
as §1

A further experiment deals with ELF1 (Homo sapiens, UniProt P32519 1-619). In outline:
as §1

Another experiment concerns the target T5, EHF (Homo sapiens, UniProt Q9NZC4 1-300).
T5 sequence: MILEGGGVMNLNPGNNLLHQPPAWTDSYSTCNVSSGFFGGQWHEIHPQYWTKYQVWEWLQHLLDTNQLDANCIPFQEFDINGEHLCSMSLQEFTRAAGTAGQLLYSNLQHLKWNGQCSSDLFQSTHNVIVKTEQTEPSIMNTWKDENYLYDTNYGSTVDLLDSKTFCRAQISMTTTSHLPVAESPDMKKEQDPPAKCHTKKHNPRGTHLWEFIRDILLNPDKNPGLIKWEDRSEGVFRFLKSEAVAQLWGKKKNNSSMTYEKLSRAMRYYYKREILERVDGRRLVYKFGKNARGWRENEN
An outline of the steps:
as §1

The target in the next experiment is SPI1 (Homo sapiens, UniProt P17947 1-270). An outline of the steps:
as §1

A further experiment concerns the target SPIB (Homo sapiens, UniProt Q01892 1-262). An outline of the steps:
as §1

Another experiment concerns the target T6, ELK3 (Homo sapiens, UniProt P41970 1-407).
T6 sequence: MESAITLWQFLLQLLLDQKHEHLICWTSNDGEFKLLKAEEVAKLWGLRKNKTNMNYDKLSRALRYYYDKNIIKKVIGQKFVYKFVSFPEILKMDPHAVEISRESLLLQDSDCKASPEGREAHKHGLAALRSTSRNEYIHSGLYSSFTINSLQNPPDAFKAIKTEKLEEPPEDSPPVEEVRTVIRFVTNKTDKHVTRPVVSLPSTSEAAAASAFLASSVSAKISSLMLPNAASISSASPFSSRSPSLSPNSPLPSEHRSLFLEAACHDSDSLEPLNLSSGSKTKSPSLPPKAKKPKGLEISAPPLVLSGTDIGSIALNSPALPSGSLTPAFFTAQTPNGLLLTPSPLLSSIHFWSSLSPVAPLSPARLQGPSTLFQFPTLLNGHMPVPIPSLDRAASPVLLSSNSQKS
In outline:
as §1

Sequence of SPIB (Q01892 whole entry): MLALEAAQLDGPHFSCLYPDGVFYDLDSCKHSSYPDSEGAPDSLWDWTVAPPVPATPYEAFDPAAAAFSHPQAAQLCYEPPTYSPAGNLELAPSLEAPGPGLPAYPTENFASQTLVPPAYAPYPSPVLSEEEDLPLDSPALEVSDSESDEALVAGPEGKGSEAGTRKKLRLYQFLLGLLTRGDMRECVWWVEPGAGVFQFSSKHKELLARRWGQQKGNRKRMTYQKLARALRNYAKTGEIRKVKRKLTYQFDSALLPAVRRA
Sequence of ELF1 (P32519 whole entry): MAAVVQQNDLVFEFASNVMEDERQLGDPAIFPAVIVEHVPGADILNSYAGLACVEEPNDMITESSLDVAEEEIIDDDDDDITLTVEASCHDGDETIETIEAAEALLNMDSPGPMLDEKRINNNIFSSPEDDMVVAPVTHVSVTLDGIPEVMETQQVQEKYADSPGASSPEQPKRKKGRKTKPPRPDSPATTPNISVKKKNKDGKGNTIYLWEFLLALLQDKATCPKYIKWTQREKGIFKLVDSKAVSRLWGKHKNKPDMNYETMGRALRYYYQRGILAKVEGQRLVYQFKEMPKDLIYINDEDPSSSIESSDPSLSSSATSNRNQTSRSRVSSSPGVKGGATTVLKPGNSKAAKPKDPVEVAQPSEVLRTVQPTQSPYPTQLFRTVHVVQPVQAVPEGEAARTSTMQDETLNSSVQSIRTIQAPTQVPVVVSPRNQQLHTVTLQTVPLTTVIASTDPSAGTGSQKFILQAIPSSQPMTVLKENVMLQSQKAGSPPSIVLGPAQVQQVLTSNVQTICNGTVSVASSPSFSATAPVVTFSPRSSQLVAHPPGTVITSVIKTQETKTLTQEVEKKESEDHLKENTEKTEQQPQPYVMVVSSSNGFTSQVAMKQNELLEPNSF

Regarding TTGGTG, the binding signal was 1.35 fold enrichment (6-mer frequency, TF over GST control) in the experiment with FLI1; 1.21 fold enrichment (6-mer frequency, TF over GST control) with ELK1; 1.42 fold enrichment (6-mer frequency, TF over GST control) with GABPA; 1.23 fold enrichment (6-mer frequency, TF over GST control) with ERG; 1.3 fold enrichment (6-mer frequency, TF over GST control) with ELF1; 1.43 fold enrichment (6-mer frequency, TF over GST control) in the experiment with EHF. Moreover, the binding signal with SPI1 is 1.22 fold enrichment (6-mer frequency, TF over GST control); with SPIB, 1.22 fold enrichment (6-mer frequency, TF over GST control); with ELK3, 1.55 fold enrichment (6-mer frequency, TF over GST control).

As to TGCTAG, the binding signal with FLI1 is 1.11 fold enrichment (6-mer frequency, TF over GST control); with ELK1, 1.08 fold enrichment (6-mer frequency, TF over GST control); with GABPA, 1.08 fold enrichment (6-mer frequency, TF over GST control); with ERG, 1.11 fold enrichment (6-mer frequency, TF over GST control); with ELF1 it was 1.16 fold enrichment (6-mer frequency, TF over GST control); with EHF it was 1.1 fold enrichment (6-mer frequency, TF over GST control). Also, the binding signal with SPI1 was 1.2 fold enrichment (6-mer frequency, TF over GST control); with SPIB, 1.19 fold enrichment (6-mer frequency, TF over GST control); in the experiment with ELK3, 1.03 fold enrichment (6-mer frequency, TF over GST control).

For the sequence CGTTCT, the binding signal with FLI1 is 1.37 fold enrichment (6-mer frequency, TF over GST control); in the experiment with ELK1, 1.41 fold enrichment (6-mer frequency, TF over GST control); with GABPA it was 1.44 fold enrichment (6-mer frequency, TF over GST control); with ERG it was 1.55 fold enrichment (6-mer frequency, TF over GST control); in the experiment with ELF1, 1.5 fold enrichment (6-mer frequency, TF over GST control); with EHF, 1.3 fold enrichment (6-mer frequency, TF over GST control). In addition, the binding signal with SPI1 was 1.39 fold enrichment (6-mer frequency, TF over GST control); with SPIB it was 1.43 fold enrichment (6-mer frequency, TF over GST control); in the experiment with ELK3, 1.52 fold enrichment (6-mer frequency, TF over GST control).

For the sequence CTCAAG, the binding signal is 1.29 fold enrichment (6-mer frequency, TF over GST control) with FLI1; 1.17 fold enrichment (6-mer frequency, TF over GST control) with ELK1; 1.14 fold enrichment (6-mer frequency, TF over GST control) with GABPA; 1.18 fold enrichment (6-mer frequency, TF over GST control) in the experiment with ERG; 1.18 fold enrichment (6-mer frequency, TF over GST control) with ELF1; 1.21 fold enrichment (6-mer frequency, TF over GST control) with EHF. Moreover, the binding signal in the experiment with SPI1 was 1.22 fold enrichment (6-mer frequency, TF over GST control); in the experiment with SPIB, 1.2 fold enrichment (6-mer frequency, TF over GST control); with ELK3 it was 1.32 fold enrichment (6-mer frequency, TF over GST control).

As for TACTAC, the binding signal was 1.29 fold enrichment (6-mer frequency, TF over GST control) in the experiment with FLI1; 1.35 fold enrichment (6-mer frequency, TF over GST control) with ELK1; 1.31 fold enrichment (6-mer frequency, TF over GST control) in the experiment with GABPA; 1.24 fold enrichment (6-mer frequency, TF over GST control) in the experiment with ERG; 1.39 fold enrichment (6-mer frequency, TF over GST control) with ELF1; 1.36 fold enrichment (6-mer frequency, TF over GST control) with EHF. The binding signal is 1.2 fold enrichment (6-mer frequency, TF over GST control) with SPI1; 1.41 fold enrichment (6-mer frequency, TF over GST control) in the experiment with SPIB; 1.2 fold enrichment (6-mer frequency, TF over GST control) in the experiment with ELK3.

On to TTTCGG, for which the binding signal with FLI1 was 1.08 fold enrichment (6-mer frequency, TF over GST control); with ELK1, 1.14 fold enrichment (6-mer frequency, TF over GST control); in the experiment with GABPA it was 1.14 fold enrichment (6-mer frequency, TF over GST control); with ERG, 1.26 fold enrichment (6-mer frequency, TF over GST control); with ELF1 it was 1.22 fold enrichment (6-mer frequency, TF over GST control); with EHF, 1.18 fold enrichment (6-mer frequency, TF over GST control). Further, the binding signal with SPI1 was 1.36 fold enrichment (6-mer frequency, TF over GST control); with SPIB it was 1.14 fold enrichment (6-mer frequency, TF over GST control); with ELK3, 1.22 fold enrichment (6-mer frequency, TF over GST control).

Consider TGCCTC, for which the binding signal was 1.39 fold enrichment (6-mer frequency, TF over GST control) in the experiment with FLI1; 1.31 fold enrichment (6-mer frequency, TF over GST control) with ELK1; 1.36 fold enrichment (6-mer frequency, TF over GST control) with GABPA; 1.35 fold enrichment (6-mer frequency, TF over GST control) with ERG; 1.31 fold enrichment (6-mer frequency, TF over GST control) with ELF1; 1.26 fold enrichment (6-mer frequency, TF over GST control) with EHF. The binding signal in the experiment with SPI1 was 1.39 fold enrichment (6-mer frequency, TF over GST control); with SPIB, 1.4 fold enrichment (6-mer frequency, TF over GST control); with ELK3, 1.27 fold enrichment (6-mer frequency, TF over GST control).

As to GTTCTC, the binding signal with FLI1 is 1.36 fold enrichment (6-mer frequency, TF over GST control); with ELK1 it was 1.18 fold enrichment (6-mer frequency, TF over GST control); with GABPA, 1.4 fold enrichment (6-mer frequency, TF over GST control); with ERG, 1.27 fold enrichment (6-mer frequency, TF over GST control); with ELF1 it was 1.28 fold enrichment (6-mer frequency, TF over GST control); in the experiment with EHF, 1.22 fold enrichment (6-mer frequency, TF over GST control). For the same sequence, the binding signal with SPI1 was 1.33 fold enrichment (6-mer frequency, TF over GST control); with SPIB it was 1.35 fold enrichment (6-mer frequency, TF over GST control); with ELK3, 1.19 fold enrichment (6-mer frequency, TF over GST control).
